PubChem BioAssay
Calls of active or inactive are those of the source.

What was measured:
Albumin (Bos taurus) = Albumin (Bos taurus) (UniProt P02769); assay: compounds binding labelled BSA control protein – biochemical, small-molecule microarray, Alexa647 label, 635/667 nm fluorescence, artefact control for SMM control protein annotation, profiling panel (AID 1118); conditions: BSA-A647 binding, fluorescence 635 nm, higher = more signal;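 note: score merges 667 nm emission intensity and signal-to-noise per printed compound spot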
[1] = probe aXIP binding to arrayed compounds – biochemical, NeuroSMM set, 635/667 nm fluorescence, primary screen (AID 1119); conditions: small-molecule microarray, higher = more signal, called active from +8 up or from −8 down;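 note: probe is the protein aXip251-270 applied at 1 µg/mL to compound-printed slides; binding of probe to printed compounds measured as 667 nm fluorescence plus signal to noise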
[2] = probe aNOTCH3 binding on compound microarray – biochemical, small-molecule microarray, 635/667 nm fluorescence, primary screen (AID 1120); conditions: higher = more signal;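 note: probe is a biotin-tagged antibody raised against NOTCH3 rather than NOTCH3 protein; score merges spot fluorescence near 667 nm with spot signal to noise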
[3] = probe aNOTCH2 binding on compound microarray – biochemical, small-molecule microarray, 635/667 nm fluorescence, primary screen (AID 1121); conditions: higher = more signal;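 note: score merges feature fluorescence read at 667 nm with its signal to noise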
[4] = target: Carbonic anhydrase 2 (Homo sapiens) (UniProt P00918); assay: compounds binding carbonic anhydrase 2 – biochemical, small-molecule microarray, Alexa647-labelled CAII, profiling panel (AID 1122); conditions: CAII-A647 binding fluorescence, higher = more signal
[5] = COS7 lysate on small-molecule microarray, probe aHis, 635 nm (AID 1123); conditions: COS7 cell lysate, fluorescence, higher = more signal;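 note: z-score combines 667nm fluorescence intensity with signal-to-noise per printed compound spot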
[6] = probe aLAP1 signal on lysate-treated microarray – cell lysate, small-molecule microarray, COS7 lysate, primary screen (AID 1124); conditions: probe aLAP1, fluorescence, higher = more signal;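 note: lysate comes from COS7 cells expressing LAP1 and is applied at 0.3 µg/mL; score merges spot fluorescence near 667 nm with signal-to-noise over triplicate slides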
Sam68 (KHDRBS1) = assay: compounds binding KHDRBS1 protein – biochemical, small-molecule microarray, 635 nm fluorescence, primary screen (AID 1125); conditions: higher = more signal;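 note: score merges 667 nm channel intensity with signal to noise over triplicate slides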
[7] = system: Chordin-like protein 2 (CHRDL2); assay: compounds binding chordin-like 2 – biochemical, small-molecule microarray, 635 nm fluorescence, primary screen (AID 1126); conditions: fluorescence 635 nm, higher = more signal;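 note: printed compound slides probed with Chrdl2 protein at 4 µg/mL for 1 h at 4 C; score merges 667 nm emission intensity with signal to noise over three replicate slides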
[8] = target: Concanavalin-A (Canavalia ensiformis) (UniProt P02866); assay: compounds binding concanavalin A lectin – biochemical, small-molecule microarray, Alexa647 label, 635 nm, artefact control for SMM control protein annotation, primary screen (AID 1127); conditions: ConA-A647 binding fluorescence, higher = more signal;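 note: z combines 667 nm emission intensity with signal-to-noise across three replicate slides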
Concanavalin-A (Canavalia ensiformis), sequence (P02866 whole entry, looked up): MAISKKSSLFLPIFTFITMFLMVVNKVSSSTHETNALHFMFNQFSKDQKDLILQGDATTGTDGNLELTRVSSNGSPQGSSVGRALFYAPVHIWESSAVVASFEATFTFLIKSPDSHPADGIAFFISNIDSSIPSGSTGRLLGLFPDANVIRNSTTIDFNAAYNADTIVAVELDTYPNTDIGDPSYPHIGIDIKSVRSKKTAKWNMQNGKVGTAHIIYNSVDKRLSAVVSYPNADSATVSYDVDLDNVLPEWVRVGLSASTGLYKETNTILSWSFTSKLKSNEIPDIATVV

Albumin (Bos taurus), sequence (P02769 whole entry, looked up): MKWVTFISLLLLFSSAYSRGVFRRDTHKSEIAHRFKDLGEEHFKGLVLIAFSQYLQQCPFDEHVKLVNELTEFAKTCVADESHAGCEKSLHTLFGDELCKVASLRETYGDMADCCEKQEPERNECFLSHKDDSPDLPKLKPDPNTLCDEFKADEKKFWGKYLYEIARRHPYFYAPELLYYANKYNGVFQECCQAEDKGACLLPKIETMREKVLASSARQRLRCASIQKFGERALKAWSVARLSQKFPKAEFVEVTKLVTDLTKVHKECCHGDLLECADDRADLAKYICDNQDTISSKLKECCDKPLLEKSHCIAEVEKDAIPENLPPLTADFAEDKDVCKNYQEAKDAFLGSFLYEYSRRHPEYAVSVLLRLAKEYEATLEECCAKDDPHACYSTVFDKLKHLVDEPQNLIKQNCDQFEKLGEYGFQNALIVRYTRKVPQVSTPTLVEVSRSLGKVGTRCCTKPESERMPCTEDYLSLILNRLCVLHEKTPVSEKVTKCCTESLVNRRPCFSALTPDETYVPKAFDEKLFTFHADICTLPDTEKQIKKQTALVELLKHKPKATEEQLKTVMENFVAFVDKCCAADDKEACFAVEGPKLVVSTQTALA

Row | SMILES | composite z-score (Albumin (Bos taurus)) | composite Z-score [1] | composite z-score [2] | composite z-score [3] | composite z-score [4] | composite z-score [5] | composite z-score [6] | composite z-score (Sam68 (KHDRBS1)) | composite z-score [7] | composite z-score [8]
1 | COC(=O)C1(CC(C)C)C=C2C(=C(C(C)C)C(=O)C2C)CN1 (stereo not given) | -0.597 | 0.116 (inactive) | -0.0043 | -0.119 | 0.539 | 0.0678 | -0.463 | -0.923 | -0.699 | -2.07
2 | COCCOC(=O)N1C(=O)[C@@]2(c3cc(C#Cc4ccc(OC)cc4)ccc31)[C@H](C(=O)N1CCCCCCC1)[C@H]1C(=O)O[C@H](c3ccccc3)[C@H](c3ccccc3)N1[C@@H]2c1ccccc1OCCO | 0.768 | 4.24 (inactive) | 1.49 | 0.793 | 0.472 | 3 | 1.3 | 1.3 | 1.21 | 0.893
3 | C=CC[C@]1(C(=O)N(C)C)COC(c2ccc(OCCCO)cc2)=N1 | 0.795 | -0.0102 (inactive) | 0.298 | 0.107 | 0.914 | 3.5 | 1.41 | 1.25 | -0.492 | 0.673
4 | O=C1OCCC=C[C@H]2OC34C=CCN(c5ccc(Cl)cc5)C(=O)[C@H]3N(CCO)C(=O)[C@@H]4C12 (stereo not given in full) | 0.597 | 0.359 (inactive) | -0.406 | -0.189 | 0.859 | -0.387 | -0.419 | -0.914 | -0.291 | -0.648
5 | CCN(CC)c1ccc(N2CC=CC34O[C@@H]5C=CCOC(=O)[C@@H]5[C@H]3C(=O)N(CCO)[C@@H]4C2=O)cc1 (stereo not given in full) | -0.869 | 2.39 (inactive) | 0.0035 | -0.24 | 0.913 | -0.368 | -0.714 | -0.683 | -1.83 | -1.14
6 | C=CC[C@@]1(C(=O)N(C)C)N=C(c2ccc(OCCCO)cc2)O[C@@H]1c1ccccc1 | 0.434 | -0.593 (inactive) | 0.315 | 0.182 | 0.644 | 2.59 | 1.01 | -0.108 | 0.0028 | 0.148
7 | C=C(COC)/C(=C/C[C@H](OC(=O)c1ccncc1)c1ccc(OCCO)cc1)c1cc(C(=O)OC)ccc1OC | 0.401 | 0.3 (inactive) | 0.325 | -0.123 | 0.357 | 1.39 | 0.84 | 1.26 | 0.249 | 0.952
8 | COC(=O)[C@@]1(Cc2ccccc2)[C@H]2c3cc(C(=O)N4CCCC4)n(Cc4ccc(C(F)(F)F)nc4)c3C[C@H]2CN1C(=O)c1ccccc1 | 0.958 | -0.296 (inactive) | 0.843 | 0.292 | 0.478 | 3.1 | 0.232 | 1.31 | -0.873 | 1.16
9 | COCCOC(=O)N1C(=O)[C@@]2(c3cc(C#CCCO)ccc31)[C@H](C(=O)N1CCc3cc(OC)c(OC)cc3C1)[C@H]1C(=O)O[C@H](c3ccccc3)[C@H](c3ccccc3)N1[C@@H]2c1ccccc1OCCO | 0.357 | 0.471 (inactive) | 0.285 | 0.0401 | 0.422 | 1.2 | 1.01 | 1.32 | 0.855 | 1.13
10 | C=CCC(OC(C)=O)[C@@H]1[C@@H](N(Cc2ccc(-c3cccc(C(F)(F)F)c3)o2)C(=O)Cc2ccc(F)cc2)c2cc(OCCCO)ccc2N1C(=O)c1ccc2ccccc2c1 (stereo not given in full) | -0.229 | -0.0127 (inactive) | -0.0813 | -0.117 | -0.351 | 0.0261 | -0.211 | -0.749 | -0.0715 | -1.35
11 | COCCOC(=O)N1C(=O)[C@@]2(c3ccccc31)[C@H](c1ccc(OCCO)cc1)N1[C@H](c3ccccc3)[C@H](c3ccccc3)OC(=O)[C@H]1[C@@H]2C(=O)N1CCN(c2ncccn2)CC1 | 0.0718 | -0.216 (inactive) | 0.146 | 0.0248 | 0.351 | 1.78 | 0.282 | 1.3 | 0.756 | 1.1
12 | COc1cc2c(cc1O)C(C1CC1)N(Cc1ccc([N+](=O)[O-])o1)CC2 (stereo not given) | 0.959 | 0.676 (inactive) | 0.0159 | -0.0826 | 0.717 | 1.42 | 1.03 | 0.835 | -0.465 | 0.934
13 | COCCn1c(C(=O)N2CCCC2)cc2c1C[C@H]1CN(C(=O)c3ccccc3)[C@@](Cc3ccccc3)(C(=O)OC)[C@@H]21 | 1.03 | 0.239 (inactive) | 0.676 | 0.6 | 0.676 | 3.14 | 0.403 | 1.29 | -0.133 | 1.11
14 | Cc1ccc(S[C@]2(C(=O)NC3CC3)CC(=O)N(Cc3cc(C(F)(F)F)cc(C(F)(F)F)c3)[C@@H]2c2ccc(CO)cc2I)cc1 | 0.0876 | 0.193 (inactive) | -0.512 | 0.381 | 0.554 | 1.18 | 0.959 | 0.964 | 0.452 | 1.07
15 | C=C(/C(=C/C[C@@H](OC(C)=O)c1ccccc1OCCO)c1cc(C(=O)OC)ccc1OC)C(C)C | 0.344 | 0.231 (inactive) | 0.217 | -0.0548 | 0.697 | 0.335 | -0.394 | 0.373 | -0.134 | 1.02
16 | CCCC[C@@H]1C[C@H]1[C@@H](NC(=O)c1ccc(C(F)(F)F)cc1)c1ccc(C(=O)OC)cc1 | 0.0711 | 0.0888 (inactive) | 0.0501 | -0.0347 | 0.441 | 1.27 | 1.25 | 0.504 | 1.27 | 0.441
